From PubChem BioAssay
TGFb inhibitor: qHTS for Inhibitors of TGF-b | HepG2 CAGA-GFP TGF-b/SMAD3 reporter, GFP fluorescence, 18 h; TGF-beta stimulated, 500 pg/mL final | Potency, µM (series often up to 46.1 µM), without a hit: at the highest dose activity, negative = inhibition, hits mostly inhibitors | hit rate 1.2% among 410,000; note: potency is the fitted concentration of half-maximal effect; % is set by controls: 0 for no effect and ±100 for the full control effect; nearly all actives have a fitted effect of over 65% in size
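TGF-beta reporter screen: HEPG2 CAGA-GFP, 1% FBS, 500 pg/mL TGF-beta final, 18 h; per-cell GFP summed per well; curves fitted and categorized by class.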
DT40 TDP1 no CPT: qHTS for Inhibitors of human tyrosyl-DNA phosphodiesterase 1 (TDP1): qHTS in cells in absence of CPT | DT40 Tdp1-/- hTDP1 cells, no CPT, ATP luminescence, 48 h | Potency, µM (top dose mostly 46.2 µM), inactives show at the top dose activity change, negative = growth inhibition, actives largely listed as inhibitors | hit rate 15% among 420,000; note: potency is the fitted concentration of half-maximal effect; % is set by controls: 0 for no effect and ±100 for the full control effect; nearly all actives have a fitted effect of over 55% in size
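No-CPT arm: Tdp1-/-;hTDP1 DT40 cells (400/well) plus compounds, incubated ≥48 hr at 37 °C. Readout CellTiter-Glo luminescence.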
TDP1 inh: qHTS Assay for Inhibitors of Tyrosyl-DNA Phosphodiesterase (TDP1); Tyrosyl-DNA phosphodiesterase 1 (Homo sapiens), Q9NUW8; recombinant TDP1, AlphaScreen DNA substrate cleavage; Potency, µM (series often up to 130 µM), for inactives: at the top dose activity change, negative = inhibition, usual class: inhibitors; hit rate 0.28% among 350,000; AID 485290, 2010; note: potency is the fitted concentration of half-maximal effect; % is set by controls: 0 for no effect and ±100 for the full control effect; nearly all actives have a fitted effect of over 40% in size
Target sequence (Q9NUW8 whole entry, looked up): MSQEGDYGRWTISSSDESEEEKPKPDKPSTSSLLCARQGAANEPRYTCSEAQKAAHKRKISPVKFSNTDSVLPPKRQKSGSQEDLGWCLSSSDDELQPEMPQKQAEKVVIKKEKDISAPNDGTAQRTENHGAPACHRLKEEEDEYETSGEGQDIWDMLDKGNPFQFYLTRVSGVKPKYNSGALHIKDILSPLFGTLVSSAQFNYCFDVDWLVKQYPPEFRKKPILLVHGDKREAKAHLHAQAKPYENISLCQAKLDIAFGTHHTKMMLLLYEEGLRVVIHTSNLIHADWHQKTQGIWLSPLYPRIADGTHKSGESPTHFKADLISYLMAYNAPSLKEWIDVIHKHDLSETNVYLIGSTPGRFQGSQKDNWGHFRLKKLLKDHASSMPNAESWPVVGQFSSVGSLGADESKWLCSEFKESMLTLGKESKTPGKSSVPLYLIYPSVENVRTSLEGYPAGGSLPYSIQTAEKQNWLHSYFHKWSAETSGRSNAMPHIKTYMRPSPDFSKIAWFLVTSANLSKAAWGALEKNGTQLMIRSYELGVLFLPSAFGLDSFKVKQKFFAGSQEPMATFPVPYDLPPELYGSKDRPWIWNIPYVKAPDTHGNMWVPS
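Steps: enzyme plus compound, 15 min RT; add biotin/phosphotyrosine-FITC oligonucleotide (15 nM final), react 5 min; add donor/acceptor beads (10 ug/ml final), 10 min; read AlphaScreen. Tdp1 at 1 nM final.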
TDP1 cell CPT: qHTS for Inhibitors of human tyrosyl-DNA phosphodiesterase 1 (TDP1): qHTS in cells in presence of CPT; chicken DT40 Tdp1-/-;hTDP1 cells + 20 nM CPT, ATP luminescence, 48 h; Potency, µM (series often up to 46.2 µM), without a hit: at the top dose activity change, negative = growth inhibition, hits mostly inhibitors; hit rate 12% among 420,000; note: potency is the fitted concentration of half-maximal effect; % is set by controls: 0 for no effect and ±100 for the full control effect; nearly all actives have a fitted effect of over 55% in size
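Chicken DT40 Tdp1-/- cells stably complemented with human TDP1 were seeded at 400 cells/well in medium containing 20 nM camptothecin, exposed to pin-transferred compounds, and grown at 37 °C for at least 48 hr. Viability was read as ATP luminescence.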
HepG2 viability: qHTS for Inhibitors of TGF-b: Cytotox Counterscreen; Potency, µM (doses to about 46.1 µM), for inactives: top-dose activity change, negative = cytotoxicity, most hits filed as cytotoxic; HepG2 CAGA-GFP viability, ATP luminescence, 18 h; hit rate 0.76% among 410,000; AID 588856, 2011; note: potency is the fitted concentration of half-maximal effect
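HepG2 CAGA-GFP cells (1000/well, DMEM with 1% FBS) received compound, then TGF-beta at 500 pg/mL final, and were incubated 18 hours at 37 degrees C. Viability was read by CellTiter-Glo luminescence. Media-only wells were set as complete cell-killing and DMSO as no toxicity.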
IL1B secr inh: qHTS for Inhibitors of Inflammasome Signaling: IL-1-beta AlphaLISA Primary Screen. activity change, % at 57.5 µM. hit rate 4.7% among 360,000. THP-1 LPS/ATP IL-1B secretion, AlphaLISA, 16 h; stronger effect = lower value; in the data active = activity change below about -50%; inconclusive = mostly about -30% to -49%; note: % is set by controls: 0 for no effect and ±100 for the full control effect
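THP-1 cells pretreated 1 hr with compounds (up to 57.5 uM final), then stimulated with LPS (250 ng/mL final) plus ATP (1.25 mM final); secreted IL-1B measured by AlphaLISA after 16 hr, decreased signal indicating inhibition.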
Active calls of the source: *; u = inconclusive; x = no result shown; [ ] = remark or other dose. Compounds with a hit are over-represented: about 19% of the library has one in this group of screens. Unless noted, calls come from the whole dose curve; as a rule, active = well fitted curve in the direction sought with a large enough effect; inconclusive = small, poorly fitted or top-dose-only effect, or another doubt; inactive = no such curve, though single readings can be large; an effect the other way counts as inactive or inconclusive.

SMILES | TGFb inhibitor | DT40 TDP1 no CPT | TDP1 inh | TDP1 cell CPT | HepG2 viability | IL1B secr inh
COc1ccccc1CNC(=O)c1ccc2[nH]c(C)c(C)c2c1 | x | -12% | 9% | 9% | -16% | x
COc1ccc(C2(c3ccc(OC)cc3)NC(=O)N(CC(=O)NC(C)C)C2=O)cc1 | 1% | -14% | 5%[0.0935 µM] | -15% | -10% | -11
COc1ccc(C2=Nn3c(nnc3-c3ccc(OC)c(OC)c3)SC2)cc1OC | x | x | 7% | x | x | x
O=C(Cn1nc(CNc2ccc(Cl)cc2)[n+]2c1CCCCC2)c1ccccc1 | 1% | 8.2µM* | 3% | 5.2µM* | -13% | -53*
CCOc1ccc(CCNC(=O)Cn2c(-c3cccs3)cc3cc(F)ccc32)cc1OCC | u | 13µM* | 9% | 12µM* | -62% | x
C=C(C)C(=O)OCCOC(=O)C(=C)C | x | x | 6% | x | x | x
COc1ccc(C2=NC(c3ccccc3)=Nc3ccc(C)cc3N2)cc1 | -2% | 21µM* | 9% | 26µM* | -17% | x
CCc1ccc(NC(=O)c2c(Cl)nc(C)c(Cl)c2C)cc1 | u | 26µM* | 1% | u | 0% | -1
CCOc1ccc(-c2nnc(SCC(=O)Nc3cc(C)ccc3OC)o2)cc1 | -5% | u | 9% | u | -1% | x
COc1ccccc1-c1cccc(-c2nc(C(=O)Nc3nccs3)cc3c2[C@H](CCO)N(C(C)=O)C3)c1 | x | 5.8µM* | x | 6.5µM* | x | u
O=C(Nc1ccc(-n2cnnn2)cc1)c1cc(S(=O)(=O)N2CCCC2)ccc1Cl | 0% | u | 0% | u | -13% | -4
Cc1sc2nc(SCC(=O)N3CC(C)OC(C)C3)n(C)c(=O)c2c1C (configuration not stated) | -2% | 13µM* | 3% | u | 16% | 10
Cc1ccccc1-n1c(SCC(=O)Nc2ccccc2)nc2nc3c(cc2c1=O)CCCC3 | u | 16µM* | 3% | u | 2% | -5
Cc1c(C)c2c(c(C)c1O)CCC(C)(COc1ccc(Cc3sc(=O)[nH]c3O)cc1)O2 (configuration not stated) | x | x | 18% | x | x | x
NC1=NC(c2ccccc2)CC(=O)N1 (configuration not stated) | 13% | -17% | x | -16% | 15% | -2
Cc1ccc(S(=O)(=O)N(C)Cc2ccc(C(=O)NN=C(CC(C)C)CC(C)C)cc2)cc1 | -12% | 23µM* | 6% | u | -14% | -27
CSc1ccc(CN(C)CC(=O)NC(C)c2ccccc2)cc1 (configuration not stated) | -14% | u | 0% | -30% | -12% | u
c1ccc(C2CC(c3ccccc3)n3c(nc4ccccc43)N2)cc1 (configuration not stated) | 11% | 15µM* | 4% | 16µM* | 17% | 60
Cc1ccc2sc(NNC(=O)C3COc4ccccc4O3)nc2c1C (configuration not stated) | -19% | u | 9% | 26µM* | -26% | -11
CCC(=O)c1cn(CC(=O)Nc2ccc(C)cc2C)c2ccccc12 | -8% | -29% | x | -18% | -38% | 12
Cc1cc(Cl)ccc1NS(=O)(=O)c1c(C(=O)N2CCC(C)CC2)c(C)n(C)c1C | -3% | 16µM* | 4% | u | -19% | x
Cc1ccc(Nc2sc(C(=O)c3ccc(F)cc3)c(N)c2S(=O)(=O)c2ccc(C)cc2)cc1 | -3% | u | 8% | 18µM* | -21% | x
CNc1snc(C)c1C(=O)OC(C)C(=O)c1ccc(F)cc1 (configuration not stated) | 3% | 21µM* | 0% | 18µM* | -11% | -20
Cc1ccc(C)c(NC(=O)Cn2cnc3nc4c(cc3c2=O)CCCC4)c1 | -2% | u | -3% | -29% | 4% | x
COc1ccccc1-c1c(C(F)(F)F)oc2cc(OC(=O)c3cccc([N+](=O)[O-])c3C)ccc2c1=O | 2% | 23µM* | 8% | 21µM* | 3% | 6
SMILES | TGFb inhibitor | DT40 TDP1 no CPT | TDP1 inh | TDP1 cell CPT | HepG2 viability | IL1B secr inh
COc1cc(/C=N/NC(=O)CCC(=O)Nc2ccc(Br)cc2)ccc1O | -2% | -17% | x | 5% | 4% | 3
CCN1CCN(C(c2ccc(C(F)(F)F)cc2)c2ccc3cccnc3c2O)CC1 (configuration not stated) | u | 16µM* | x | u | -24% | -74*
CCOc1ccccc1Nc1ccc2cc(S(=O)(=O)N3CCCCC3)ccc2n1 | -15% | 18µM* | 0% | u | -4% | x
COc1ccc(C)cc1NC(=O)c1ccc2c(c1)nnn2C1CCCC1 | u | u | -3% | u | -32% | x
COCCNC(=O)C(c1cccs1)N(Cc1cccs1)C(=O)Cn1nnc2ccccc21 (configuration not stated) | 0% | -18% | -2% | -16% | 1% | 37
OCCn1ccc(-c2ccccc2OCc2ccc(F)cc2)n1 | -11% | 21µM* | x | u | -8% | -8
COc1ccc(S(=O)(=O)N2CCN(Cc3cccc(F)c3)CC2)cc1 | 0% | 29µM* | x | -4% | 13% | -23
COc1ccc(N2C(=O)/C(=C/c3cccs3)NC2=S)cc1 | -5% | 5.8µM* | 3% | 1.5µM* | 6% | -6
COc1cc(CNCCO)cc(Cl)c1OCc1ccc(Cl)cc1Cl | 22µM* | 21µM* | -3% | u | -190% | -83*
CCN(C(=O)CSc1ncc(S(=O)(=O)c2ccc(C)c(Cl)c2)c(=O)[nH]1)c1cccc(C)c1 | -6% | x | -3% | x | -28% | x
